The text below walks through data of PubChem BioAssay (NCATS).

Assay [1] in a line: AP1 Signaling Pathway (AID 357; active means well fitted curve in either direction with a large enough effect, not every such curve was filed as active;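 further: ME-180 reporter cells stimulated with EGF at its EC50 level; on the % scale 0 is the no-effect control and ±100 the full control effect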). The note with it: ME-180 AP-1-bla reporter, EGF-induced, beta-lactamase ratio, 5 h; at 7.69 µM (top of the series) unless noted. The gist of the method: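 Beta-lactamase reporter under AP-1 response element, ME-180 background. Stimulus: EC50 EGF. Compound exposure 5 h, 37 °C. Detection: CCF4, 2.5 h RT, 460/530 nm. Values: AC50 from titration.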

Assay [2] has as its target Cytochrome P450 1A2 (Homo sapiens) (UniProt P05177). The assay is described as follows: p450-cyp1a2 (AID 410; calls by dose curve; further: potency means the concentration at half of the fitted maximal effect). Particulars: recombinant CYP1A2, luciferin-ME demethylation, luminescence; series mostly up to 57 µM. The essentials:
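Luminescent readout of luciferin formed from Luciferin-ME by human CYP1A2; data normalized against complete inhibition by 57 uM furafylline. Enzyme 20nM, substrate 100uM at Km, 100mM KPO4 buffer, 60 min reaction at room temperature.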

Assay [3] is described as follows: NFAT Signaling Pathway (AID 444; active means well fitted curve in either direction with a large enough effect, not every such curve was filed as active;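 further: carbachol stimulus at about its EC50 of 1 µM final; on the % scale 0 is the no-effect control and ±100 the full control effect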). The note with it: Jurkat NFAT-bla M1, carbachol, beta-lactamase ratio, 5 h; at 7.69 µM (top of the series) unless noted. The essentials: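 Jurkat cells with NFAT-driven β-lactamase reporter and co-expressed M1 receptor, stimulated with carbachol (final 1 uM, ~EC50), compound titration, 5 h at 37 °C. CCF4 loaded 1 h at RT; 460/530 nm ratio gave %activity and AC50.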

Assay [4] is described as follows: Stat Signaling Pathway (AID 446; active means well fitted curve in either direction with a large enough effect, not every such curve was filed as active;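 further: ME-180 cervical cancer cells given 40 pM IL-6 alongside compound; SIE-controlled beta-lactamase reporter measured as 460/530 nm FRET emission ratio; on the % scale 0 is the no-effect control and ±100 the full control effect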). Particulars: ME-180 SIE beta-lactamase reporter, IL-6 stimulated, 5 h; at 7.69 µM (top of the series) unless noted. The gist of the method:
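IL-6/STAT signaling read in ME-180 cells via an SIE beta-lactamase reporter. Stimulus was 40 pM IL-6 (its AC50) for 5 hrs, so both activation and inhibition register.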

In assay [5] the target is Glucocorticoid receptor (Homo sapiens) (UniProt P04150). The assay is described as follows: GR-GFP Redistribution (AID 450;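 active means compounds whose dose series gives a full or clear partial fitted curve of increased nuclear translocation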; further: potency means the concentration at half of the fitted maximal effect). The note with it: U2OS GR-GFP nuclear translocation, laser cytometry, 2 h.
The target is the same in assay [6]. The assay can be described thus: GR-EFC Redistribution (AID 451; calls by dose curve; further: potency means the concentration at half of the fitted maximal effect). Particulars: CHO-K1 GR-EFC translocation, beta-gal luminescence, 2 h. The essentials: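 CHO-K1 cells expressing nuclear EA and GR-ED fragments of b-gal; compounds titrated up to 46 uM final, 2 h at 37 C. GR nuclear translocation read as complemented b-gal luminescence after 1 h RT detection.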
Assay [7] addresses Mitogen-activated protein kinase 10 (Mus musculus) (UniProt Q61831). The assay can be described thus: JNK3 AlphaScreen Assay (AID 530; active means well fitted curve in either direction with a large enough effect, not every such curve was filed as active;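 further: kinase came from lysate of stimulated human HepG2 cells; signal reports phosphorylation of biotinylated GST-cJun 1-79 at Ser73 with 10 µM ATP; on the % scale 0 is the no-effect control and ±100 the full control effect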). Particulars: JNK3 lysate, c-Jun phosphorylation; series mostly up to 57.1 µM. The gist of the method: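 Pre-activated (IL-1β/TNFα) JNK3 in HepG2 lysates phosphorylates biotin-GST-cJun(1-79), 10 uM ATP; anti-phospho-cJun(Ser73) AlphaScreen read at room temperature, pH 7.6 Tris buffer. Compounds pre-incubated 15 min as titrations.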

The target in assay [8] is Cytochrome P450 3A4 (Homo sapiens) (UniProt P08684). The assay is described as follows: qHTS Assay for Inhibitors and Substrates of Cytochrome P450 3A4 (AID 884). Further: potency means the concentration at half of the fitted maximal effect; nearly all actives have a fitted effect of over 50% in size. The note with it: recombinant CYP3A4, Luciferin-PPXE luminescence; series mostly up to 57.1 µM. The essentials: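 20 nM human CYP3A4 with 25 uM Luciferin-PPXE (at KM) in 200 mM KPO4, preincubated 10 min with compound; NADPH regeneration started a 60 min RT reaction. Luciferin detected by luminescence, normalized to 57 uM ketoconazole as full inhibition.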

For assay [9] the target is unchanged. The assay can be described thus: qHTS Assay for Activators of Cytochrome P450 3A4 (AID 885). Further: nearly all actives have a fitted effect of over 65% in size. The note with it: recombinant CYP3A4, Luciferin-PPXE luminescence, 60 min; series mostly up to 57.1 µM. The essentials: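 Quantitative HTS format: compounds preincubated with 20nM human CYP3A4 and Luciferin-PPXE substrate at KM, reaction started by NADPH regeneration, stopped after 60 min, luciferase luminescence read 20 min later.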

Assay [10] can be described thus: Confirmation and Secondary Assay for Modulators of Hemoglobin Beta Chain Splicing at IVS2 654 locus (AID 910).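 Further: HeLa cells stably carrying EGFP split by mutant beta-globin IVS2-654 intron; % of control where 0% means no effect.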 Particulars: HeLa EGFP-654 splicing reporter, GFP fluorescence, 48 h; series mostly up to 38.3 µM. The gist of the method:
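HeLa cells stably expressing EGFP interrupted by β-globin IVS2-654 intron, seeded overnight in Opti-MEM/2% FCS, then treated 2 days at 37 °C. Restored splicing read as total peak GFP intensity per well by laser scanning cytometry (488 nm excitation, 500–520 nm emission); 500 nM antisense PNA as control.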

The nature of assay [11]: Confirmation and Secondary Assay for Modulators of Hemoglobin Beta Chain Splicing at IVS2 705 locus (AID 930).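 Further: HeLa cells stably expressing the EGFP-705 splicing reporter; GFP fluorescence per well restored by corrected splicing of the IVS2-705 intron in EGFP; % of control where 0% means no effect.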 The note with it: HeLa EGFP-705 splicing reporter, GFP fluorescence, 48 h; series mostly up to 38.3 µM. The essentials:
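First, HeLa EGFP-705 cells are seeded at 500/well in Optimem with 2% FCS and left overnight. Next, compound or DMSO is added for 2 days. Finally wells are laser-scanned and total peak GFP intensity scored.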

Assay [12] is described as follows: qHTS Assay for Lipid Storage Modulators (AID 1519; calls by dose curve). Particulars: Drosophila S3 cells, BODIPY lipid droplet/cell ratio, laser cytometry, cells loaded with oleic acid; for activity change, negative = inhibition: at 57.5 µM (top of the series). The essentials:
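Cells seeded at 5,000 per well were treated with compounds over a concentration series and loaded with oleic acid (400 uM, as added). Lipid droplet fluorescence (488 nm excitation, 500-530 nm channel) was read by laser-scanning cytometry and normalized to 20 uM Triacsin C.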

The target in assay [13] is Ubiquitin carboxyl-terminal hydrolase 1 (Homo sapiens) (UniProt O94782). The assay can be described thus: Inhibitors of USP1/UAF1: Pilot qHTS (AID 504865). Further: potency means the concentration at half of the fitted maximal effect; nearly all actives have a fitted effect of over 35% in size. Particulars: purified USP1/UAF1, Ub-rhodamine cleavage fluorescence; series mostly up to 54.9 µM. The gist of the method: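 Deubiquitinase activity followed as kinetic rhodamine fluorescence release from 150 nM Ub-Rho. 1 nM USP1/UAF1 with compound, after 15 min room-temperature preincubation, in HEPES pH 7.8 buffer containing TCEP, EDTA, BSA and Tween-20.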

The nature of assay [14]: Primary qHTS for small molecule stabilizers of the endoplasmic reticulum resident proteome: Secreted ER Calcium Modulated Protein (SERCaMP) assay (AID 1508630). Further: on the % scale 0 is the no-effect control and ±100 the full control effect. The note with it: SH-SY5Y GLuc-SERCaMP (Gaussia luciferase released on ER calcium loss) secretion, thapsigargin, luminescence; series mostly up to 38.4 µM. The essentials:
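GLuc-SERCaMP-expressing SH-SY5Y cells, pretreated 16 h with compound, are challenged with thapsigargin to empty ER calcium stores; after 4 h, coelenterazine is added directly to the medium and luminescence is imaged.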

Assay [15] concerns the target Lysosomal acid glucosylceramidase (Homo sapiens) (UniProt P04062). The assay is described as follows: Glucocerebrosidase-p2 (AID 348; in the data active means potency below about 10 µM; further: potency means the concentration at half of the fitted maximal effect). The note with it: purified GBA, blue fluorogenic substrate, 40 min. The essentials: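 Compounds titrated from 0.6 nM upwards against 0.2 nM enzyme in pH 5.9 citric acid/KH2PO4, taurocholate, tween-20; blue fluorogenic substrate 80 uM, 40 min room temperature, stopped and read Ex 365/Em 440 for AC50.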

In assay [16] the target is 3',5'-cyclic-AMP phosphodiesterase 4B (Homo sapiens) (UniProt Q07343). The assay is described as follows: qHTS Assay for Inhibitors of PDE-IV (AID 607; active means well fitted activation curve with a large enough effect in the main read-out, with a control signal flat, not every such curve was filed as active; further: % of control where 0% means no effect). Particulars: HEK293 ACTOne CNG channel cells, membrane potential fluorescence; series mostly up to 22.9 µM. The gist of the method: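 Live HEK293 cells with a modified cyclic nucleotide-gated (CNG) channel report intracellular cAMP via membrane-potential dye fluorescence (ex 535/em 590 nm). Endogenous PDE-IV was targeted. Compounds were tested at up to 22.9 uM final; RO 20-1724 100 uM served as control.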

Assay [17] is described as follows: qHTS Assay for Identification of Small Molecule Agonists for Hypoxia Response Element Signaling Pathway (AID 914; active means well fitted activation curve with a large enough effect in the signal ratio, with a control signal flat, not every such curve was filed as active; the % refers to the signal ratio; further: potency means the concentration at half of the fitted maximal effect). Particulars: ME-180 (cervical carcinoma) HRE-bla reporter, beta-lactamase ratio, CoCl2, 17 h; activation: stronger effect = higher value. The gist of the method:
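Positive modulation of EC50 CoCl2-induced hypoxia response element signaling is measured in ME-180 cells with a beta-lactamase reporter. Compounds are titrated, incubation runs 17 hours, and %Activity derives from the blue/green ratio.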

[18] abbreviates: measured here: cell count channel max response.
Setting [19] is: measured here: lipid channel max response.

Inconclusive results are not listed. The source made the active and inactive calls. Unless noted, the call rests on the fitted dose curve; in most records, active means well fitted curve in the direction sought with a large enough effect; inconclusive means small, poorly fitted or top-dose-only effect, or another doubt; inactive means no such curve, though single readings can be large; an effect the other way counts as inactive or inconclusive. Where only a bound is given, the exact number is not on record here.

Cytochrome P450 3A4 (Homo sapiens), sequence (P08684 whole entry, looked up): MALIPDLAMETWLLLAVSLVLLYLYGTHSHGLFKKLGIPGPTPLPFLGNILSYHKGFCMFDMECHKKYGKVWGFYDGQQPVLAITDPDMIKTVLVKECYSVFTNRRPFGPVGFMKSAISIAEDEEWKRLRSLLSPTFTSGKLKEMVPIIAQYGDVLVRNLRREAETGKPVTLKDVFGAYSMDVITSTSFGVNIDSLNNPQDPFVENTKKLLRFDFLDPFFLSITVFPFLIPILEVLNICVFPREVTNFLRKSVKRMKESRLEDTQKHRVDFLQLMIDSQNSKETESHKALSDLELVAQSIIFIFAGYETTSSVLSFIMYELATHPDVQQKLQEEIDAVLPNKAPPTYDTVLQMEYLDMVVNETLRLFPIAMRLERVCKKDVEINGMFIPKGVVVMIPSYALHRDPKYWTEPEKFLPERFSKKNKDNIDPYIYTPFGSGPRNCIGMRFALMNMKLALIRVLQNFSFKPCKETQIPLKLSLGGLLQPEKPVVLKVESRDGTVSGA
Lysosomal acid glucosylceramidase (Homo sapiens), sequence (P04062 whole entry, looked up): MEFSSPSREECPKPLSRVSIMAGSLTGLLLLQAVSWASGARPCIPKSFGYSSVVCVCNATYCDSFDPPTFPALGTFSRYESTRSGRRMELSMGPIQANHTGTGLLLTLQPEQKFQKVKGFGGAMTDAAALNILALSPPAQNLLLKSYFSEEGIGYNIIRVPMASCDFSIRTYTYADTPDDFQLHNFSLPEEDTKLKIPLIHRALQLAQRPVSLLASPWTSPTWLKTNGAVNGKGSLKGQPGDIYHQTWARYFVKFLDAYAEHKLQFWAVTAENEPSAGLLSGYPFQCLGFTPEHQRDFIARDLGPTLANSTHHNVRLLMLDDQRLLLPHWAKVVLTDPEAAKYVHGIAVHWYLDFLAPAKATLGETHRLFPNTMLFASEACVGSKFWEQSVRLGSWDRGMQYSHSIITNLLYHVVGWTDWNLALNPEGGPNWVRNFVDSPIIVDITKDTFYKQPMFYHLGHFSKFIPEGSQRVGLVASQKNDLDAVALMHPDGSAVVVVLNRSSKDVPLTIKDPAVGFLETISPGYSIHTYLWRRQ
Glucocorticoid receptor (Homo sapiens), sequence (P04150 whole entry, looked up, the tested form may be a part): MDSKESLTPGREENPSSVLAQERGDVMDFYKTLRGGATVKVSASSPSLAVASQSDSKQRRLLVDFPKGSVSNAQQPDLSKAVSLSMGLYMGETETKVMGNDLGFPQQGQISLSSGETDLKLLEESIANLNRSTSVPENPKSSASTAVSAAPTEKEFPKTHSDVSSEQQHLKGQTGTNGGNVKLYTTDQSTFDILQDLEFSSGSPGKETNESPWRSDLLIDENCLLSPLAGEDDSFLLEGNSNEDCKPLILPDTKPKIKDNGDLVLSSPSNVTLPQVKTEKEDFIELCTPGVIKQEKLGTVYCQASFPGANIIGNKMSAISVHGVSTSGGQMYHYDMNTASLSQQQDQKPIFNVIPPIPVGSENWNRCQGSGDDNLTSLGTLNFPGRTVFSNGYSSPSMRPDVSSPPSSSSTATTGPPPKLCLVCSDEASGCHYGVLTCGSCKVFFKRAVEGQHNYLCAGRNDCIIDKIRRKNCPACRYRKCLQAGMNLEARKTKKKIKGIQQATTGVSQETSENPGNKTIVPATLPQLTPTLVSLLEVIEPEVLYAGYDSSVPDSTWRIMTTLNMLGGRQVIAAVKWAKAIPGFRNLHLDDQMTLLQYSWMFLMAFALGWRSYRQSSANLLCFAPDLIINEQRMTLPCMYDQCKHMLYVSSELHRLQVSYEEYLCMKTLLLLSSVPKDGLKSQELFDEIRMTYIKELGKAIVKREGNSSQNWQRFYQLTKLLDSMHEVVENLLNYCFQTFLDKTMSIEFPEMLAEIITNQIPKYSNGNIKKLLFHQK
Cytochrome P450 1A2 (Homo sapiens), sequence (P05177 whole entry, looked up): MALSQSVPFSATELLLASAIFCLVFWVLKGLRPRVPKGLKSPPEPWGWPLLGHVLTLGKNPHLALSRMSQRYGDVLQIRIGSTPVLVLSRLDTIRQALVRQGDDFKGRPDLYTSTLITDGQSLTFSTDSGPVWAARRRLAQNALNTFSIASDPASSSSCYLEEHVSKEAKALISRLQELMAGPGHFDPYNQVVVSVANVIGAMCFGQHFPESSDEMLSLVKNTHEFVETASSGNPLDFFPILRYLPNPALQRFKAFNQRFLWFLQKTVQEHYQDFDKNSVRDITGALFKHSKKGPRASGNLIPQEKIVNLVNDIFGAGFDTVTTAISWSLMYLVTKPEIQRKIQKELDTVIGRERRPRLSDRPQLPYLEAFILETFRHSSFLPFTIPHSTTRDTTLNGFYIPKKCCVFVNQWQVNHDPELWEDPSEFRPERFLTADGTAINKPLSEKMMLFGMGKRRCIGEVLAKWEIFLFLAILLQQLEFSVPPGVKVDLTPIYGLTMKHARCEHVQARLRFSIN
Ubiquitin carboxyl-terminal hydrolase 1 (Homo sapiens), sequence (O94782 whole entry, looked up): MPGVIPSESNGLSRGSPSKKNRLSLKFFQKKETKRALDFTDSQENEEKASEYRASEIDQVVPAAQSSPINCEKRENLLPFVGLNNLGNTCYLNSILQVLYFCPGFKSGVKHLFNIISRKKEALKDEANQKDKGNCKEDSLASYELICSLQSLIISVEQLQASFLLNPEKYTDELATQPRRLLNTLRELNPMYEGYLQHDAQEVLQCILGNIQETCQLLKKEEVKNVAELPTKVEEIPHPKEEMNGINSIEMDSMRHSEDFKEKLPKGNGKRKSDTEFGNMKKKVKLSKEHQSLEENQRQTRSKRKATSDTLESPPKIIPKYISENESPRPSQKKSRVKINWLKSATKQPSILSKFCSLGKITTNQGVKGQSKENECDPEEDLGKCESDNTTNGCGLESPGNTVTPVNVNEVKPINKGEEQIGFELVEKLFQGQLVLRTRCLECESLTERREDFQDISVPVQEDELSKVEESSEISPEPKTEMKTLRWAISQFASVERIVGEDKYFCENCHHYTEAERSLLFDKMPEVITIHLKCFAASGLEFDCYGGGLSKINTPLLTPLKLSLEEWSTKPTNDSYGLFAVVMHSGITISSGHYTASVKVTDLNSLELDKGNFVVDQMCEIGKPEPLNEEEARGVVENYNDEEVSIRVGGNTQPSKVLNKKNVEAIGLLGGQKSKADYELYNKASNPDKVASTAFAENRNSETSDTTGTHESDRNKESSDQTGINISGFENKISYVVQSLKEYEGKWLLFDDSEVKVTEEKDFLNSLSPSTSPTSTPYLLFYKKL
3',5'-cyclic-AMP phosphodiesterase 4B (Homo sapiens), sequence (Q07343 whole entry, looked up): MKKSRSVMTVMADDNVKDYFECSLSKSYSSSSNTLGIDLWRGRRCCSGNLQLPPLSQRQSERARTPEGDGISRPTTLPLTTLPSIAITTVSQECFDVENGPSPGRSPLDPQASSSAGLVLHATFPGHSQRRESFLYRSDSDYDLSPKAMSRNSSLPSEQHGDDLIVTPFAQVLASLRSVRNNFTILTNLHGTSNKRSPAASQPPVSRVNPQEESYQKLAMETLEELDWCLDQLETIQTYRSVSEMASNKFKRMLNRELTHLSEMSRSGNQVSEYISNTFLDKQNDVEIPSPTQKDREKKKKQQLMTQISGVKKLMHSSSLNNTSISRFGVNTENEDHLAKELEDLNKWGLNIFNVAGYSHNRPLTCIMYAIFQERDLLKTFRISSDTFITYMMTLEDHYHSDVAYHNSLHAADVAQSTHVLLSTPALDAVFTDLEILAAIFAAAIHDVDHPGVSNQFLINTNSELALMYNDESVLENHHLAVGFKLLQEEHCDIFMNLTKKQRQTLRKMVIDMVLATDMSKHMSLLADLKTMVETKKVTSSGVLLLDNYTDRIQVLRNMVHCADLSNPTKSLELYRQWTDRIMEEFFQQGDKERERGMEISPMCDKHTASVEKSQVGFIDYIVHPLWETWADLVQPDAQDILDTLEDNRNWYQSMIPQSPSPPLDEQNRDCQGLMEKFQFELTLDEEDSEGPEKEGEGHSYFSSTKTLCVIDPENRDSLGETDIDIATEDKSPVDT

As for `Cc1ccccc1-c1nc(NCc2cccnc2)c2ccccc2n1`, the activity change, negative = inhibition in assay [1] was -6.01% (inactive); in assay [3], -1.21% (inactive); in [12] it was 1.87% (inactive). For the same molecule, the Potency is 0.501 µM (active) in assay [2]; > 46 µM (inactive) in assay [5]; > 46 µM (inactive) in assay [6]; 0.501 µM (active) in assay [8]; 28.2 µM (active) in [13]. The activity, negative = inhibition in assay [4] was 3.29% (inactive). Also, the Potency entry in assay [7], in assay [9] and in [10] was “inactive” in each case. The molecule was classed as inactive in assay [11] and in assay [14]. Further, the max response was -7.11% in [12] (setting [18]) and -4.19% in assay [12] (setting [19]).

As to `N#Cc1cccc(-c2ccc3ncnc(NCc4cccnc4)c3c2)c1`, the Potency was > 11.4 µM (inactive) in assay [15], > 46 µM (inactive) in assay [5] and > 46 µM (inactive) in [6]. Moreover, the activity change, negative = inhibition in [3] was 21.6% (inactive); in assay [12], 7.68% (inactive). In addition, in [4], the activity, negative = inhibition was -12.3% (inactive). Moreover, the Potency result in assay [7], in [16] and in assay [10] was “inactive” throughout. The call in assay [11] and in assay [14] was inactive. Further, the max response in [12] (setting [18]) turned out to be 12%; in [12] (setting [19]), 20.4%.

In the case of `COc1ccccc1CNc1ncnc2ccc(-c3c(C)noc3C)cc12`, the Potency in assay [15] was > 11.4 µM (inactive); in [2] it was 7.94 µM (active); in [5], > 46 µM (inactive); in assay [6] it was > 46 µM (inactive); in [17], 1.26 µM (active). Also, the Potency result in assay [7] and in [9] was “inactive” throughout. Besides, the call in assay [11] and in [14] was inactive. For the same molecule, in assay [12], the activity change, negative = inhibition is -5.34% (inactive). In addition, the figures for the max response in assay [12] (setting [18]) and in assay [12] (setting [19]) were -3.01% and -7.6%, respectively.

Take `O=c1c(-c2ccc(F)cc2)nc2cnc(N3CCOCC3)nc2n1-c1ccccc1`: the Potency was > 11.4 µM (inactive) in [15], > 9.22 µM (inactive) in assay [5], > 46 µM (inactive) in assay [6] and 1.26 µM (active) in assay [17]. In assay [7], the Potency entry is “inactive”. Besides, the activity change, negative = inhibition in assay [12] was -4.64% (inactive). For the same molecule, the figures for the max response in assay [12] (setting [18]) and in [12] (setting [19]) were 7.89% and 5.39%, respectively. Also, the result in [14] was inactive.
